PubChem BioAssay (EPA / NIEHS)
Activity calls are given as the source filed them. The calls were made as follows: active = hit-call score of the fitted dose curve at least 0.9, where 1 is the maximum; inactive = score below 0.9.

Legend:
[1] = read-out: Monokine induced gamma interferon (MIG), CXCL9 (gene 4283); experiment: BSK_hDFCGF_MIG: BioMAP Diversity Plus: hDFCGF Assay for Monokine induced gamma interferon (MIG) Biomarker Activity (AID 2283063); conditions: primary human foreskin fibroblasts; actives raise or lower the signal
Procedure, shortened: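 Chemicals were added to primary human foreskin fibroblast cultures, which were sampled 24 h later. MIG levels were then quantified by ELISA and responses fitted in both directions relative to DMSO.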

[2] = read-out: Matrix Metallopeptidase 1 (MMP1), MMP1 (gene 4312); experiment: BSK_hDFCGF_MMP1: BioMAP Diversity Plus: hDFCGF Assay for Matrix Metallopeptidase 1 (MMP1) Biomarker Activity (AID 2283064); conditions: primary human foreskin fibroblasts; actives raise or lower the signal
Procedure, shortened: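 Primary human foreskin fibroblasts in the hDFCGF system were dosed with test chemical, and MMP1 was measured by ELISA 24 h later. Values come from bidirectional curve fitting against the DMSO baseline.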

[3] = read-out: Plasminogen activator inhibitor-1 (PAI1), SERPINE1 (gene 5054); experiment: BSK_hDFCGF_PAI1: BioMAP Diversity Plus: hDFCGF Assay for Plasminogen activator inhibitor-1 (PAI1) Biomarker Activity (AID 2283066); conditions: primary human foreskin fibroblasts; actives raise or lower the signal
Procedure, shortened: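 Human foreskin fibroblasts in the hDFCGF system were dosed with compound for 24 h; PAI-1 was quantified by ELISA. Bidirectional curve fitting used DMSO as negative control and baseline.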

[4] = read-out: Interferon-gamma inducible Protein 10 (IP10), CXCL10 (gene 3627); experiment: BSK_KF3CT_IP10: BioMAP Diversity Plus: KF3CT Assay for Interferon-gamma inducible Protein 10 (IP10) Biomarker Activity (AID 2283068); conditions: primary human keratinocytes with fibroblasts; actives raise or lower the signal
Procedure, shortened: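 In a primary skin co-culture of keratinocytes and fibroblasts, IP-10 is quantified by ELISA at 24 h after dosing. SRB staining of parallel wells monitors overt toxicity. Curves are fitted both directions against DMSO.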

[5] = BSK_KF3CT_SRB: Viability Assessment in the BioMAP Diversity Plus: KF3CT Assay (AID 2283069); conditions: primary human keratinocytes with fibroblasts;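 also: total protein by sulforhodamine B staining as a cytotoxicity measure; read 24 h after compound addition; fitted for both signal gain and loss against DMSO baseline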
Procedure, shortened: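 Human primary keratinocyte plus foreskin fibroblast co-culture exposed to chemicals for 24 h. Total protein measured by 0.1% sulforhodamine B staining after 10% TCA fixation, read at 560 nm; bidirectional fitting versus DMSO baseline.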

[6] = read-out: TIMP metallopeptidase inhibitor 2 (TIMP2), TIMP2 (gene 7077); experiment: BSK_KF3CT_TIMP2: BioMAP Diversity Plus: KF3CT Assay for TIMP metallopeptidase inhibitor 2 (TIMP2) Biomarker Activity (AID 2283071); conditions: primary human keratinocytes with fibroblasts; actives raise or lower the signal
Procedure, shortened: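 Human primary keratinocyte/foreskin fibroblast co-culture dosed with chemical and sampled at 24 h. TIMP-2 levels quantified by ELISA; bidirectional fitting against DMSO negative control as baseline.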

[7] = read-out: Transforming growth factor beta 1 (TGFb1), TGFB1 (gene 7040); experiment: BSK_KF3CT_TGFb1: BioMAP Diversity Plus: KF3CT Assay for Transforming growth factor beta 1 (TGFb1) Biomarker Activity (AID 2283072); conditions: primary human keratinocytes with fibroblasts; actives raise or lower the signal
Procedure, shortened: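 Human keratinocyte plus foreskin fibroblast primary co-culture, dosed with chemical for 24 h. TGF-b1 quantified by ELISA. Activity fitted bidirectionally against DMSO negative control as baseline.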

[8] = read-out: C-C motif chemokine 2 (Homo sapiens) (UniProt P13500); experiment: BSK_KF3CT_MCP1: BioMAP Diversity Plus: KF3CT Assay for Monocyte Chemoattractant Protein 1 (MCP1/CCL2) Biomarker Activity (AID 2283073); conditions: primary human keratinocytes with fibroblasts; actives raise or lower the signal
Procedure, shortened: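 ELISA readout of MCP-1 after 24 h chemical dosing of a human skin primary co-culture of keratinocytes and foreskin fibroblasts. Activity was fitted in both directions against DMSO.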

[9] = read-out: Matrix Metallopeptidase 9 (MMP9), MMP9 (gene 4318); experiment: BSK_KF3CT_MMP9: BioMAP Diversity Plus: KF3CT Assay for Matrix Metallopeptidase 9 (MMP9) Biomarker Activity (AID 2283074); conditions: primary human keratinocytes with fibroblasts; actives raise or lower the signal;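 as to AC50: MMP9 protein level quantified by ELISA in the co-culture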
Procedure, shortened: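 Keratinocyte plus foreskin fibroblast human primary skin co-culture was dosed with chemical and MMP-9 was quantified by ELISA 24 h later. Bidirectional curve fitting used DMSO as negative control and activity baseline.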

[10] = read-out: urokinase plasminogen activator (uPA), PLAU (gene 5328); experiment: BSK_KF3CT_uPA: BioMAP Diversity Plus: KF3CT Assay for urokinase plasminogen activator (uPA) Biomarker Activity (AID 2283075); conditions: primary human keratinocytes with fibroblasts; actives raise or lower the signal
Procedure, shortened: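 Human keratinocyte plus foreskin fibroblast primary co-culture exposed to chemical for 24 h. uPA levels were quantified by ELISA, and activity was fitted bidirectionally against a DMSO negative-control baseline.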

CD40, CD40 (gene 958) = experiment: BSK_LPS_CD40: BioMAP Diversity Plus: LPS Assay for CD40 Biomarker Activity (AID 2283076); conditions: primary human HUVEC with PBMC; actives raise or lower the signal
Procedure, shortened: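 Cells were dosed, incubated 24 h, then assayed for CD40 by ELISA. Gain or loss of signal was analysed relative to DMSO controls. The culture paired human umbilical vein endothelium with peripheral blood mononuclear cells.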

[11] = read-out: E-selectin (Homo sapiens) (UniProt P16581); experiment: BSK_LPS_Eselectin: BioMAP Diversity Plus: LPS Assay for Eselectin Biomarker Activity (AID 2283077); conditions: primary human HUVEC with PBMC; actives raise or lower the signal
Procedure, shortened: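 Primary human vascular co-culture (endothelium plus PBMC) was dosed with chemical, then E-selectin quantified by ELISA at 24 h. Endpoint values derive from bidirectional curve fitting relative to DMSO.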

[12] = read-out: Interleukin-8 (IL8), CXCL8 (gene 3576); experiment: BSK_LPS_IL8: BioMAP Diversity Plus: LPS Assay for Interleukin-8 (IL8) Biomarker Activity (AID 2283078); conditions: primary human HUVEC with PBMC; actives raise or lower the signal
Procedure, shortened: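 Readout is IL-8 by ELISA, taken 24 h after compounds were added to LPS-stimulated endothelial/PBMC co-cultures. Both increases and decreases relative to DMSO control were scored through bidirectional fitting.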

[13] = BSK_LPS_SRB: Viability Assessment in the BioMAP Diversity Plus: LPS Assay (AID 2283079); conditions: primary human HUVEC with PBMC;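 also: total protein by sulforhodamine B absorbance as a cytotoxicity measure; measured one day after compound addition; fitted in both directions against DMSO so loss or gain of signal counts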
Procedure, shortened: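 Readout is SRB absorbance at 560 nm (0.1% stain, TCA-fixed parallel cultures) as a total-protein cytotoxicity measure. Cells: primary human umbilical vein endothelium plus peripheral blood mononuclear cells, 24 h after chemical exposure; DMSO served as baseline.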

[14] = read-out: Monocyte Chemoattractant Protein-1 (MCP1), CCL2 (gene 6347); experiment: BSK_LPS_MCP1: BioMAP Diversity Plus: LPS Assay for Monocyte Chemoattractant Protein-1 (MCP1) Biomarker Activity (AID 2283081); conditions: primary human HUVEC with PBMC; actives raise or lower the signal;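 as to AC50: secreted MCP-1 protein quantified by ELISA in culture supernatant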
Procedure, shortened: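 Human endothelial–PBMC co-cultures were dosed with chemical, then LPS-driven MCP-1 levels were quantified by ELISA at 24 h. Activity in either direction was fitted versus DMSO negative control.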

[15] = BSK_LPS_PGE2: BioMAP Diversity Plus: LPS Assay for Prostaglandin E2 (PGE2) Biomarker Activity (AID 2283082); conditions: primary human HUVEC with PBMC; actives raise or lower the signal
Procedure, shortened: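 HUVEC plus PBMC co-culture stimulated with LPS; secreted PGE2 quantified by ELISA 24 h after chemical dosing. Activity fitted bidirectionally against DMSO as negative control and baseline; parallel SRB total-protein staining served as cytotoxicity check.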

[16] = read-out: Vascular cell adhesion molecule 1 (VCAM1), VCAM1 (gene 7412); experiment: BSK_hDFCGF_VCAM1: BioMAP Diversity Plus: hDFCGF Assay for Vascular cell adhesion molecule 1 (VCAM1) Biomarker Activity (AID 2283065); conditions: primary human foreskin fibroblasts; actives raise or lower the signal;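 as to AC50: VCAM-1 protein level quantified by ELISA after 24 h chemical exposure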
Procedure, shortened: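 Human foreskin fibroblast primary cells, chemical exposure 24 h; VCAM-1 by ELISA; bidirectional fit, DMSO = negative control/baseline.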

[17] = read-out: Interleukin-1 alpha (IL1a), IL1A (gene 3552); experiment: BSK_LPS_IL1a: BioMAP Diversity Plus: LPS Assay for Interleukin-1 alpha (IL1a) Biomarker Activity (AID 2283080); conditions: primary human HUVEC with PBMC; actives raise or lower the signal
Procedure, shortened: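 ELISA read-out of IL-1 alpha from a human primary vascular co-culture (endothelium plus PBMC) under LPS, sampled 24 hours post-dosing. Activity was fitted in both directions relative to DMSO controls.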

Sequence of E-selectin (Homo sapiens) (P16581 whole entry, looked up): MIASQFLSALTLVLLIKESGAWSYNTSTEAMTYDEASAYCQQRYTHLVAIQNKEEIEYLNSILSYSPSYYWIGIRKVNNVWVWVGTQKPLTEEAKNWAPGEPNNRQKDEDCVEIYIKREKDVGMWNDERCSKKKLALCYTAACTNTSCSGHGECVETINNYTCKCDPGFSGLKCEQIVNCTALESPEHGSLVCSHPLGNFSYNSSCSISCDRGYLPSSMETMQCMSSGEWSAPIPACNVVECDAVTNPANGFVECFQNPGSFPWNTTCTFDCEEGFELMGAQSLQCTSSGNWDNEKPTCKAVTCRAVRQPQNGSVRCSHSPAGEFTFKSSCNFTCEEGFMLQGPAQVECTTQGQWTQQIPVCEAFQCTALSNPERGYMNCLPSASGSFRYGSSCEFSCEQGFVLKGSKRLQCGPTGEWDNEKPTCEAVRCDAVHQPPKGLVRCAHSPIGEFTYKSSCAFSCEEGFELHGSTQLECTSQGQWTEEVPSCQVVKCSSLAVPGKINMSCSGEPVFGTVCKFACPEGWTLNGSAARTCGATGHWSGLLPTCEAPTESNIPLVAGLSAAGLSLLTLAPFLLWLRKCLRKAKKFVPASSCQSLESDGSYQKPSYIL

CCOCCO
outcome [1]: inactive
outcome [2]: inactive
outcome [3]: inactive
outcome [4]: inactive
outcome [5]: inactive
outcome [6]: inactive
outcome [7]: inactive
outcome [8]: inactive
outcome [9]: inactive
outcome [10]: inactive
outcome (CD40, CD40 (gene 958)): inactive
outcome [11]: inactive
outcome [12]: inactive
outcome [13]: inactive
outcome [14]: inactive
outcome [15]: inactive

CC(C)c1cccc(C(C)C)c1N1C(=O)c2ccc(O)cc2C1=O
AC50 [1]: 31.9 µM (active)
outcome [2]: inactive
AC50 [16]: 13.8 µM (active)
AC50 [3]: 22 µM (active)
AC50 [4]: 26 µM (active)
AC50 [5]: 29.1 µM (active)
AC50 [6]: 29.2 µM (active)
AC50 [7]: 29.4 µM (active)
outcome [8]: inactive
AC50 [9]: 23.2 µM (active)
AC50 [10]: 36.7 µM (active)
AC50 (CD40, CD40 (gene 958)): 8.13 µM (active)
AC50 [11]: 18.9 µM (active)
outcome [12]: inactive
AC50 [13]: 17.4 µM (active)
AC50 [14]: 34.8 µM (active)
outcome [15]: inactive

O=C(CCCCCCCCc1cccnc1)N1CCC(C=C(c2ccccc2)c2ccccc2)CC1
AC50 [1]: 11.5 µM (active)
AC50 [2]: 9.34 µM (active)
AC50 [16]: 8.47 µM (active)
AC50 [3]: 5.88 µM (active)
AC50 [4]: 15.5 µM (active)
AC50 [5]: 14.7 µM (active)
AC50 [6]: 10.8 µM (active)
AC50 [7]: 10.1 µM (active)
AC50 [8]: 16.9 µM (active)
AC50 [9]: 7.47 µM (active)
AC50 [10]: 15.7 µM (active)
AC50 (CD40, CD40 (gene 958)): 8.31 µM (active)
AC50 [11]: 14.4 µM (active)
AC50 [12]: 12 µM (active)
AC50 [13]: 11.7 µM (active)
AC50 [17]: 9.81 µM (active)
AC50 [14]: 10.1 µM (active)
outcome [15]: inactive

COCCOc1cc2cc(C(=O)NC3CCN(C(C)C)CC3)n(CC(=O)Nc3ccc(Cl)cn3)c2cn1
outcome [1]: inactive
outcome [2]: inactive
outcome [16]: inactive
outcome [3]: inactive
outcome [4]: inactive
outcome [5]: inactive
outcome [6]: inactive
outcome [7]: inactive
outcome [8]: inactive
outcome [9]: inactive
outcome [10]: inactive
outcome (CD40, CD40 (gene 958)): inactive
outcome [11]: inactive
outcome [12]: inactive
outcome [13]: inactive
outcome [17]: inactive
outcome [14]: inactive
outcome [15]: inactive
